Mtb bLac sens: beta-lactam sensitization of Mtb H37Rv | M. tuberculosis H37Rv growth with meropenem, percent inhibition | inhibition, % at 25 µM | 330,000 tested, 0.27% active | AID 434955; call rule not given here;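 note: growth measured after seven days incubation then overnight dye step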
UGM FP inh: blocks M. tuberculosis UGM enzyme; AID 504406; inhibition, % at 10 µM; 320,000 tested, 0.06% active; P9WIQ1; purified UGM, fluorescence polarization probe displacement; in the data active = inhibition above about 10%, passing the limit was not always enough
RecA intein inh: Mtb RecA intein splicing inhibition; P9WHJ3; cell-free RecA intein splicing, fluorescence; inhibition, % (no concentration beside the values); 290,000 tested, 0.75% active; AID 2221; in the data active = inhibition above about 30%
Target sequence (P9WHJ3 whole entry, looked up): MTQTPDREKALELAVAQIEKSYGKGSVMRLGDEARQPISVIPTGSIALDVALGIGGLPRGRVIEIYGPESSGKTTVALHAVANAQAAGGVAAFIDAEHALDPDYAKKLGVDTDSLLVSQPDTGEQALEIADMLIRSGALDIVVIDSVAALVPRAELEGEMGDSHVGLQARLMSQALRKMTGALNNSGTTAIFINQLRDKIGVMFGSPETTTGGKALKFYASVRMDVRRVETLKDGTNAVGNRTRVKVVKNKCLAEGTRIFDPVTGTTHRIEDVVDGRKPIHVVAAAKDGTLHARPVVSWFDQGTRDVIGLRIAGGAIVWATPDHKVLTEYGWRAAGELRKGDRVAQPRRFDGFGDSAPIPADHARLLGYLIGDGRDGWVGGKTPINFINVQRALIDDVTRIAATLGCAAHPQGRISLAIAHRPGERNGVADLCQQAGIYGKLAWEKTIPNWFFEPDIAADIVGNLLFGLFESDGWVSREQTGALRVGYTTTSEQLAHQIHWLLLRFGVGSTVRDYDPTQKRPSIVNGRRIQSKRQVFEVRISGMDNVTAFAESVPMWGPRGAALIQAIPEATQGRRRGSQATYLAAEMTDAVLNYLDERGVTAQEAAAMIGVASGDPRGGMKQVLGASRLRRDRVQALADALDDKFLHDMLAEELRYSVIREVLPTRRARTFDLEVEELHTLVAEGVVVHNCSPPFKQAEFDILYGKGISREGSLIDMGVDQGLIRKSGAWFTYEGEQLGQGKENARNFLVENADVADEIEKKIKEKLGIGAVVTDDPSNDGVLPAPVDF
Rv3671c protease: inhibitors of M. tuberculosis serine protease Rv3671c; 320,000 tested, 0.048% active; inhibition, % at 5.96 µM; in the data active = inhibition above about 38%;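 note: extracellular domain of Rv3671c used as enzyme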
GDH-TPI counter-1: GDH-TPI coupled enzyme inhibition counter-screen. GDH-TPI coupled enzyme counterscreen, NADH absorbance. inhibition, % at 4.8 µM. 360,000 tested, 1.2% active; in the data active = inhibition above about 30%
FBA Mtb inh: Mtb fructose-bisphosphate aldolase inhibition | P9WQA3 | purified M. tuberculosis FBA, fluorescence read-out | inhibition, % at 1 µM | 360,000 tested, 2.3% active
Mtb FBA inh conf: confirmation of M. tuberculosis fructose-bisphosphate aldolase inhibitors; shares compounds with FBA Mtb inh; purified M. tuberculosis FBA, fluorescence read-out; 5,600 tested, 78% active; AID 651616; inhibition, % at 1 µM
GDH-TPI counter-2: GDH-TPI inhibition counter-screen for FBA inhibitors | shares compounds with FBA Mtb inh | inhibition, % at 1 µM | 5,600 tested, 81% active | AID 652141 | GDH-TPI coupled enzyme counterscreen, fluorescence; in the data active = inhibition above about 10%
Of the large screens only hits and unclear results are named; the others gave an inactive call (follow-up assays come after a bar, where shown). Rows were chosen to be rich in hits. Some 4% of all compounds tested hit in one or more screens of this group. Cut-off read from the data, not from the text of the source, unless noted: active = inhibition above about 27%; inactive = the rest.

COc1ccc2c(COC(=O)c3n[nH]c4ccccc34)cc(=O)oc2c1	FBA Mtb inh 34.5 | Mtb FBA inh conf 123.8 | GDH-TPI counter-2 106.6
CCCn1nc2cc(C(=O)NC3CCCc4ccccc43)ccc2c1OCC (centres undefined)	FBA Mtb inh 56 | Mtb FBA inh conf 137 | GDH-TPI counter-2 99
COc1ccc(-c2oc3ccc(N4CCOCC4)cc3c2C#CCO)cc1	GDH-TPI counter-1 47, FBA Mtb inh 33 | Mtb FBA inh conf 48 | GDH-TPI counter-2 35
CC(C)COC(=O)N1C[C@H](O)C[C@H]1C(=O)Nc1ccc(Cl)cc1	Mtb bLac sens inconclusive
Cc1cnc(N)c2c(=O)oc3ccccc3c12	FBA Mtb inh 61 | Mtb FBA inh conf active | GDH-TPI counter-2 active
COC(=O)Cc1c(C)c2ccc(OC3CCCCC3=O)cc2oc1=O (centres undefined)	FBA Mtb inh 103.2 (no result: Rv3671c protease) | Mtb FBA inh conf 139.9 | GDH-TPI counter-2 144.4
CCN(CC)CCCNc1nc(-n2nc(C)cc2C)nc2sc3c(c12)CC(C)(C)OC3	none
CC(Sc1nnc(C2CC2)n1-c1ccccc1)C(=O)N1CCCC1 (centres undefined)	none (no result: Mtb bLac sens, UGM FP inh, RecA intein inh, Rv3671c protease)
CC(c1ccccn1)N(C)C(=O)c1ccc2nc(Cc3ccccc3F)oc2c1 (centres undefined)	none
COc1ccc(C)cc1S(=O)(=O)Nc1cccc(-c2cn3cccnc3n2)c1	FBA Mtb inh 89.3 (no result: RecA intein inh) | Mtb FBA inh conf inactive | GDH-TPI counter-2 inactive
Clc1ccc(-c2nnc(N3CCOCC3)o2)cc1	FBA Mtb inh 40 | Mtb FBA inh conf 92 | GDH-TPI counter-2 56
O=C(O)CCN1C(=O)c2ccc(NC(=O)c3cccs3)cc2C1=O	FBA Mtb inh 32.5 | Mtb FBA inh conf 182.5 | GDH-TPI counter-2 171.2
CCCc1cc(-n2ccnc2C)n2c(nc3ccccc32)c1C#N	none (no result: RecA intein inh)
COc1cccc(-c2nc(-c3ccccc3)c(-c3ccccc3)[nH]2)c1OCC(=O)O	FBA Mtb inh 84 (no result: Rv3671c protease) | Mtb FBA inh conf 70 | GDH-TPI counter-2 54
O=S(=O)(Nc1cccc(-c2cn3c(n2)SCC3)c1)c1cccs1	FBA Mtb inh 32.1 | Mtb FBA inh conf 97.8 | GDH-TPI counter-2 96.3
COc1ccc(-c2csc(C(O)c3ccc(F)c(F)c3)n2)cc1 (centres undefined)	none (no result: Mtb bLac sens, UGM FP inh, RecA intein inh, Rv3671c protease)
O=S(=O)(c1ccccc1Br)N(CC(O)COCc1ccccc1)C1CC1 (centres undefined)	none (no result: Mtb bLac sens, UGM FP inh, RecA intein inh, Rv3671c protease)
O=C(O)COc1ccccc1-c1nc(-c2ccccc2)c(-c2ccccc2)[nH]1	FBA Mtb inh 88 | Mtb FBA inh conf 53 | GDH-TPI counter-2 29
Cn1c(SCc2cccc(C#N)c2)nc2ccccc2c1=O	FBA Mtb inh 28.6 | Mtb FBA inh conf inactive | GDH-TPI counter-2 inactive
Cc1c(C)c2ccc(OCC(=O)NCCCn3ccnc3)c(C)c2oc1=O	FBA Mtb inh 43.1 | Mtb FBA inh conf 152.6 | GDH-TPI counter-2 126.0
COc1cccc(CNC(=O)c2ccccc2-c2ccccc2)c1	none
CC1=NN(c2ccccc2)C(=O)/C1=C\c1ccc(Br)s1	none
COc1ccc(N(CC(=O)NC2CC3CCC2C3)S(=O)(=O)c2ccc(C)cc2)cc1Cl (centres undefined)	none (no result: Mtb bLac sens, UGM FP inh, RecA intein inh, Rv3671c protease)
COc1ccc(-c2nc3ccc(N4CCCC4)cc3c(=O)[nH]2)cc1OC	FBA Mtb inh 27 | Mtb FBA inh conf inactive | GDH-TPI counter-2 inactive
O=C(O)c1ccc([N+](=O)[O-])c(CS(=O)(=O)c2ccccc2)c1	none
CSc1nc(NCC(C)C)c2c3c(sc2n1)CN(C)CC3	FBA Mtb inh 49 | Mtb FBA inh conf 59 | GDH-TPI counter-2 57
COc1ccc(-c2c(-c3ccccc3)n(C)c3ccccc23)cc1	FBA Mtb inh 40.8 (no result: RecA intein inh) | Mtb FBA inh conf inactive | GDH-TPI counter-2 inactive
CC(OC(=O)c1c2c(nc3ccccc13)/C(=C\c1ccc3c(c1)OCO3)CCC2)C(=O)Nc1ccc(S(N)(=O)=O)cc1 (centres undefined)	none (no result: Mtb bLac sens, UGM FP inh, RecA intein inh, Rv3671c protease)

From PubChem BioAssay
